Compounds with a hit are over-represented: about 11% of the library has one in this group of screens.
VDR inh: inhibitors of human vitamin D receptor; Potency, µM, for the others: max response, negative = inhibition, hits mostly inhibitors; VDR-SRC2-3 peptide fluorescence polarization, 2 h; 400,000 compounds, 0.93% hits; P11473; also: % is scaled to controls: 0 for no effect and ±100 for the full control effect
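Fluorescence polarization assay of small-molecule disruption of VDR binding to coregulator peptide SRC2-3. Compounds and controls pin-transferred, then read after 2 h incubation at ambient room temperature.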
BAZ2B inh: blocks human BAZ2B; 360,000 compounds, 4.4% hits; AlphaScreen BAZ2B-H3K14Ac peptide displacement; Q9UIF8; Potency, µM (titrated, usually from 114 µM), inactives show at the top dose activity change, negative = inhibition, hits mostly inhibitors; also: % is scaled to controls: 0 for no effect and ±100 for the full control effect; nearly all actives have a fitted effect of over 60% in size
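AlphaScreen displacement: compounds (up to 110uM) incubated 30 min at room temperature with a preformed 50 nM BAZ2B/50 nM biotinylated H3K14Ac peptide complex in PBS pH 7.4 with Tween-20. Donor and acceptor beads at 10 ug/mL final added, 20 min light-protected before reading.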
HP1b chromo inh: blocks HP1-beta chromodomain binding to methylated histone tails; P83916; AlphaScreen HP1-beta / biotin-H3K9me3 peptide binding; Potency, µM (series often up to 114 µM), for inactives: top-dose activity change, negative = inhibition, usual class: inhibitors; 390,000 compounds, 0.56% hits; AID 540317; also: nearly all actives have a fitted effect of over 70% in size
Target sequence (P83916 whole entry, looked up): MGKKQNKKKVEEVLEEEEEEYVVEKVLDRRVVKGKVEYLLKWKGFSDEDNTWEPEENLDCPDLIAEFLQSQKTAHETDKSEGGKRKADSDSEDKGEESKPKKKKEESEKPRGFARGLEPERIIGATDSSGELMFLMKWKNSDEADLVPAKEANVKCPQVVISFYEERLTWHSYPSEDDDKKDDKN
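AlphaScreen: HP1-beta (50 nM) preformed 30 min with biotin-H3(1-18)K9me3 peptide (50 nM) in PBS pH 7.4, 0.01% Tween-20. Compound added for 30 min at RT, then streptavidin donor/nickel chelate acceptor beads (10 ug/mL) for 30 min.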
JMJD2A Tudor: JMJD2A Tudor domain (human) inhibition | O75164 | AlphaScreen JMJD2A-Tudor / H3K4me3 peptide binding | Potency, µM (highest dose often 114 µM), for the others: top-dose activity change, negative = inhibition, usual class: inhibitors | 390,000 compounds, 4.4% hits; also: % is scaled to controls: 0 for no effect and ±100 for the full control effect; nearly all actives have a fitted effect of over 50% in size
PLK1 PBD block: blocks phosphopeptide binding to human PLK1 polo-box domain; Plk1 PBD binding of FITC phosphopeptide, fluorescence polarization; Potency, µM, without a hit: max response, negative = inhibition, usual class: inhibitors; 360,000 compounds, 2.8% hits; AID 720504; also: series mostly up to about 57 µM; % is scaled to controls: 0 for no effect and ±100 for the full control effect; nearly all actives have a fitted effect of over 65% in size
G9a inh: inhibitors of human histone lysine methyltransferase G9a. Q96KQ7. G9a H3K9 monomethylation, AlphaScreen, 2 h. Potency, µM (top dose mostly 102 µM), for the others: top-dose activity, negative = inhibition, most hits filed as inhibitors. 350,000 compounds, 8.8% hits. AID 504332; also: % is scaled to controls: 0 for no effect and ±100 for the full control effect; nearly all actives have a fitted effect of over 75% in size
Target sequence (Q96KQ7 913-1193 limits assumed): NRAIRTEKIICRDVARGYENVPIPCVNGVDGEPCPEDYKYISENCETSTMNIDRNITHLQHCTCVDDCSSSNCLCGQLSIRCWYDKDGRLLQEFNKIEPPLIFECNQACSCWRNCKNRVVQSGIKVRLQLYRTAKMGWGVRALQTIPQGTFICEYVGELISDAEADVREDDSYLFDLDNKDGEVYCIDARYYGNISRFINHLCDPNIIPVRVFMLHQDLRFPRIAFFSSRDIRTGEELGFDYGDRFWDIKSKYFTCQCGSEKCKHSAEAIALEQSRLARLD
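Step 1: enzyme (final 20 nM) with compound, 15 min RT. Step 2: substrate peptide 500 nM and SAM 20 uM, 2 h RT. Step 3: anti-H3K9me1 antibody and AlphaScreen beads, 10 min, then plate read.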
Starred values were filed as active, the others as inactive; ? = inconclusive; / = no result shown; ! = repeats disagree; [ ] = another dose, or the depositor's remark. Calls follow the shape of the dose curve; as a rule, active = well fitted curve in the direction sought with a large enough effect; inconclusive = small, poorly fitted or top-dose-only effect, or another doubt; inactive = no such curve, though single readings can be large; an effect the other way counts as inactive or inconclusive. Potency is read from the fitted curve at half-maximal effect.

SMILES	VDR inh	BAZ2B inh	HP1b chromo inh	JMJD2A Tudor	PLK1 PBD block	G9a inh
O=C(CCCN1C(=O)c2ccccc2C1=O)Nc1nncs1	12.6%	-5.1%	21.1%	-2.8%	-2.0%	0.5%
C=C1CCN(C(C)C(=O)OCc2ccc(C)cc2)S(=O)(=O)c2ccccc21 (stereo not drawn)	-4.2%	/	94.1%	32.4%	/	/
O=C(Nc1ccccc1N1CCCCC1)c1ccc(-c2ccc(Cl)cc2)o1	-18.3%	-24.2%	5.5%	?	26.7µM*	-8.2%[59 µM]
Cc1ccc(NS(=O)(=O)c2ccc3[nH]c4c(c3c2)CCCC4)c(C)c1	9.4%	39.8µM*	?	28.2µM*	/	15.8µM*
CC1(C)Cc2[nH]c(=O)c(C#N)cc2CS1	3.4%	8.4%	25.1%	1.8%	-1.7%	31.6µM*
Cc1ccc(CN2CCSc3ccc(C(=O)N4CCOCC4)cc32)cc1	-8.3%	?	23.2%	-28.3%	-5.1%	?
COc1ccc(N(Cc2ccccc2)C(=O)c2nc(S(C)(=O)=O)ncc2Cl)cc1	?	-11.0%	40.3%	-13.5%	/	11.2µM*
CCc1ccc(NCc2cc3ccc(OC)cc3n(CC(=O)Nc3cccc(Cl)c3C)c2=O)cc1	0.2%	-29.6%	41.4%	3.8%	/	-1.1%[59 µM]
CC(=O)Nc1ccc(NC(=O)COC(=O)c2ccc(S(=O)(=O)NCc3ccco3)cc2)cc1	7.0%	/	17.1%[57 µM]	-3.4%	4.2%	/
CCCCCc1ccc(C)cc1O	7.4%	/	/	/	/	-12.0%[12.7 µM]
C=C1C(=O)OC2C=C(C)CCC=C(C)CCC12 (stereo not drawn)	39.8µM*	/	/	/	/	/
Cc1ccc(N=CC2=C(O)CC(c3ccco3)CC2=O)cc1 (stereo not drawn)	-10.9%	-2.4%	24.8%	-6.0%	0.2%	/
Cc1ccc(Nc2nnc(SCC(=O)N(C)C3CCS(=O)(=O)C3)s2)cc1 (stereo not drawn)	0.1%	-3.1%	18.1%	-14.0%	-2.9%	?
Cc1cc(C)c2cc3c(N)c(C(=O)N4CCOCC4)sc3nc2c1	?	-15.6%	23.2%	-14.3%[57.1 µM]	?	8.91µM*
Cc1ccc(CNC(=O)c2ccc3c(c2)NC(=O)C(CS(=O)(=O)Cc2cccc(C)c2)N3)cc1 (stereo not drawn)	12.2%	6.0%[57.1 µM]	46.7%	-15.5%	/	14.1µM*
c1ccc(-c2nnc3sc(-c4ccncc4)nn23)cc1	-19.9%	1.6%	-15.6%	-24.6%	?	-4.0%[12.7 µM]
O=C(NC1CC(=O)N(c2cccc(F)c2)C1)C1CC1 (stereo not drawn)	8.9%	-1.0%	18.6%	-8.8%	/	8.3%[59 µM]
O=C(Nc1ccc(F)cc1)N1CCc2ccccc2C1	-14.7%	-4.5%	-19.1%	?	21.2µM*	/
CC(C)OC(=O)Cc1nc2sc(-c3ccccc3)cc2c(=O)[nH]1	-9.7%	-14.7%	18.6%	-22.4%	-10.6%	12.8%[0.501 µM]
COc1cc(/C=N/n2c(C)n[nH]c2=S)ccc1OCc1ccc(F)cc1	-29.7%	-15.3%	-3.0%	79.4µM*	-25.5%	1.26µM*
CC/C=C/[C@@H](c1ccccc1)[C@H](C)C(O)CC(=O)SC(C)(C)C (stereo partly drawn)	19.1%	/	79.4%	48.3%	/	/
CCN(CC)S(=O)(=O)c1ccc(N2CCCC2)c(NC(=O)CN2C(=O)NC3(CCCC3)C2=O)c1	8.6%	0.6%	11.6%	-24.0%	-1.0%	-5.9%
Cc1cc(F)ccc1NC(=O)CCS(=O)(=O)c1cccc2nsnc12	8.4%	1.1%	15.1%	-16.0%	/	-8.6%[59 µM]
CC(=O)c1cccc(OCC(O)CNCCc2ccc(Cl)cc2)c1 (stereo not drawn)	0.1%	20µM*	7.7%	?	1.0%	?
CCN1CCN(c2ncc3c(n2)CCN(Cc2ccc(C)s2)C3)CC1	6.9%	?	-19.8%	79.4µM*	/	?
SMILES	VDR inh	BAZ2B inh	HP1b chromo inh	JMJD2A Tudor	PLK1 PBD block	G9a inh
O=C(Nc1ccccc1Oc1ccccc1)c1cc([N+](=O)[O-])ccc1Cl	5.8%	?	-20.0%	?	-10.2%	?
Oc1ccccc1C1C=C(c2ccc3c(c2)OCO3)NC(c2ccc(F)c(Br)c2)N1 (stereo not drawn)	?	/	19.1%	-30.8%	/	/
c1ccc(-n2cnnn2)cc1	11.0%	/	/	/	/	/
CC1Cn2c(nnc2-c2ccccc2O)S1 (stereo not drawn)	0.4%	?	32.7%	?	-2.8%	8.91µM*
Cc1ccc(CNC(=O)C(=O)NCC(c2cccnc2)N2CCN(c3ccccc3F)CC2)cc1 (stereo not drawn)	10.8%	-5.6%	32.1%	-18.1%	/	-6.7%[59 µM]
O=C(CSc1nc2c(c(=O)n1-c1ccc(Cl)cc1)SCC2)Nc1ccc2c(c1)OCCO2	-8.4%	5.4%	36.1%	-19.9%	-10.2%	44.7µM*
Cc1ccc(-n2ncc(C(=O)Nc3ccc4c(c3)OCO4)c2C2CCN(C(=O)OC(C)(C)C)CC2)c(C)c1	-4.1%	?	-16.8%	31.6µM*	/	?
CCCCn1c(-c2ccccc2)cnc1SCC(=O)NCCc1ccc(OC)c(OC)c1	-6.4%	44.7µM*	?	56.2µM*	-5.7%	?
CC(=O)Nc1ccc(S(=O)(=O)Nc2ccc(Nc3ccccc3)cc2)cc1	-3.8%	-36.7%	?	?	-8.5%	39.8µM*
CSCCC(NC(=O)c1ccccc1Br)C(=O)N1CCCC(C(F)(F)F)C1 (stereo not drawn)	2.1%	-27.4%	6.9%	-19.9%	-2.6%	6.5%
CCOC(=O)c1ccc(C#Cc2ccc3c(c2)C(C)(C)CCS3)nc1	-17.6%	/	/	/	/	108.0%[12.7 µM]
COc1ccc([N+](=O)[O-])cc1NC(=O)CSc1ccc2ccccc2c1	-14.0%	-30.0%	-5.1%	-17.2%	-15.5%	?
O=C(Nc1ccccc1)N1CCC(C(=O)N2CCCC(C(F)(F)F)C2)CC1 (stereo not drawn)	-29.2%	-17.9%	7.5%	-9.7%	1.1%	39.9%
COC(=O)CSc1ncnc2c1sc1nc(-c3ccco3)c3c(c12)CC(C)(C)OC3	/	50.1µM*	/	/	/	?
Cc1c(C(=O)N/N=C/c2ccc(N3CCOCC3)cc2)nc2ccccn12	-7.7%	-3.9%	41.7%	-6.2%	-5.6%	-5.5%
CCOc1ccc(NCc2nnc(SCc3ccccc3Cl)n2-c2ccccc2)cc1	-20.2%	20µM*	-49.5%	35.5µM*	-2.4%	?
CC(=O)Nc1sc(N)nc1-c1ccccc1	0.5%	3.7%	11.5%	-27.7%	-10.4%	?
CN1CCN(CC(=O)n2c3c(c4ccccc42)CCCC3)CC1	7.6%	?	-9.4%	56.2µM*	-4.6%	39.8µM*
Cc1ccc(NC(=O)/C(=C/c2ccco2)c2ccccc2)c(C)c1	7.3%	?	-18.2%	-14.2%	-0.9%	50.1µM*

Assay outcomes (PubChem)
